The values below come from the supplement of paper PMC6522484.

For assay [1], the system named is DLD1. Nature of the assay: cell viability (CellTiter-Glo) relative to plate median (fraction of plate median); higher = more viable cells. To be noted: 5 µM; treatment time 24 h; reporter: 7TFP. The method, boiled down: (§1)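 Stable lentiviral TCF/Wnt firefly luciferase reporters (7TFP or TCF4/Wnt) were present in the colorectal cancer cell lines used. These cells received library compounds at a final 5 µM for 24 h, and parallel plates were read for firefly luciferase or CellTiterGlo luminescence. Each well was normalised to the plate median, and the value reported is the mean of two independent replicates.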
On the technique in general: In ATP-based viability assays light output follows the ATP content of the culture.

Assay [2] deals with HCT116. The assay is described as above. To be noted: 5 µM; treatment time 24 h; reporter: TCF4/Wnt. The essentials: as §1
The subject of assay [3] is SW480. The description is as above. As to conditions: 5 µM; treatment time 24 h; reporter: 7TFP. The method, boiled down:
as §1

The subject of assay [4] is DLD1. Nature of the assay: TCF/Wnt firefly luciferase reporter signal relative to plate median (fraction of plate median); higher = higher Wnt reporter signal. To be noted: 5 µM; treatment time 24 h; reporter: 7TFP. The essentials:
as §1

Assay [5] concerns SW480. The description is as above. As to conditions: 5 µM; treatment time 24 h; reporter: 7TFP. The method, boiled down:
as §1

± gives the standard deviation of the averaged measurements.

For the molecule `CC1(C)C2CC(=O)O[C@@]3(C)C4=CC(=O)O[C@@H](c5ccoc5)[C@]4(C)CCC3[C@@]2(C)C=C[C@H]1O` (stereo not given in full), the results for the cell viability in assay [1], in assay [2] and in assay [3] were 0.95 ± 0.065, 1.03 ± 0.047 and 0.993 ± 0.024, respectively. For the same molecule, the results for the “TCF/Wnt firefly luciferase reporter signal” value in assay [4] and in assay [5] were 1.05 ± 0.11 and 1.04 ± 0.16, respectively.

Take `COc1ccc(-c2cc(=O)c3c(OC)c(OC)c(OC)c(OC)c3o2)cc1`: the cell viability came out at 1 ± 0.064 in assay [1], 0.932 ± 0.059 in assay [2] and 1.05 ± 0.05 in assay [3]. Besides, the “TCF/Wnt firefly luciferase reporter signal” value stood at 1.13 ± 0.042 in assay [4] and 0.961 ± 0.0028 in assay [5].

For `COC(=O)/C=C/C(C)=C\C=C\C(C)=C\C=C\C=C(C)\C=C\C=C(C)\C=C\C(=O)O`, the cell viability in assay [1] came out at 1.05 ± 0.057; in assay [2], 1.05 ± 0.028; in assay [3] it was 0.968 ± 0.046. Besides, the “TCF/Wnt firefly luciferase reporter signal” value in assay [4] is 0.981 ± 0.042; in assay [5] it was 0.997 ± 0.047.

For the molecule `CC1(C)CC[C@]2(C(=O)O)CC[C@]3(C)C(=CC[C@@H]4[C@@]5(C)CC[C@H](O)[C@@](C)(CO)[C@@H]5CC[C@]43C)[C@@H]2C1`, the cell viability in assay [1] was determined as 0.995 ± 0.16; in assay [2] it was 1.025 ± 0.0071; in assay [3], 1.01 ± 0.04. Moreover, the “TCF/Wnt firefly luciferase reporter signal” value in assay [4] was found to be 0.99 ± 0.042; in assay [5], 0.975 ± 0.078.

For `NC[C@H](O)c1ccc(O)c(O)c1`, the cell viability turned out to be 1.02 ± 0.035 in assay [1], 0.95 ± 0.071 in assay [2] and 1.005 ± 0.0071 in assay [3]. The entries for the “TCF/Wnt firefly luciferase reporter signal” value in assay [4] and in assay [5] were 0.962 ± 0.069 and 0.9835 ± 0.0078, respectively.

Regarding `Oc1ccc2c(c1)O[C@H](c1ccc(O)c(O)c1)[C@@H](O)C2`, the figures for the cell viability in assay [1], in assay [2] and in assay [3] were 1.07 ± 0.014, 1.04 ± 0.028 and 1.05 ± 0.096, respectively. Besides, the “TCF/Wnt firefly luciferase reporter signal” value in assay [4] was found to be 0.926 ± 0.058; in assay [5], 0.9675 ± 0.005.

Turning to `N#Cc1ccc2c(c1)N(CCCN1CCC(O)CC1)c1ccccc1S2`, the cell viability was determined as 0.991 ± 0.07 in assay [1], 0.931 ± 0.053 in assay [2] and 1.01 ± 0.069 in assay [3]. Besides, the “TCF/Wnt firefly luciferase reporter signal” value was 0.981 ± 0.056 in assay [4] and 1.05 ± 0.071 in assay [5].

In the case of `CC(=O)NCCc1ccc(O)cc1` [N-(p-Hydroxyphenyl)ethylacetamide], the values for the cell viability in assay [1], in assay [2] and in assay [3] were 1.02 ± 0.04, 1.09 ± 0.057 and 1.06 ± 0.021, respectively. In addition, the “TCF/Wnt firefly luciferase reporter signal” value was found to be 0.99 ± 0.099 in assay [4] and 1.14 ± 0.021 in assay [5].

`CC(=O)c1c2c(c(C)n1-c1ccccc1C(=O)O)C(=O)c1c(O)cccc1C2=O` [Bhimamycin D]: the cell viability in assay [1] came to 1.02 ± 0.048; in assay [2], 0.863 ± 0.025; in assay [3], 0.969 ± 0.072. Also, the “TCF/Wnt firefly luciferase reporter signal” value in assay [4] was 1.05 ± 0.11; in assay [5], 1.08 ± 0.042.

As for `Cc1c(C(=O)O)c(O)cc2c1C(=O)c1c(O)c([C@@H]3O[C@H](CO)[C@@H](O)[C@H](O)[C@H]3O)c(O)c(O)c1C2=O`, the values for the cell viability in assay [1], in assay [2] and in assay [3] were 0.97 ± 0.032, 1.01 ± 0.089 and 0.9855 ± 0.0078, respectively. Besides, the “TCF/Wnt firefly luciferase reporter signal” value in assay [4] worked out at 1.08 ± 0.17; in assay [5], 1.07 ± 0.14.

In the case of `CC(C)C1=CC2=CC[C@@H]3[C@](C)(CCC[C@@]3(C)C(=O)O)[C@H]2CC1`, the cell viability in assay [1] amounted to 0.967 ± 0.09; in assay [2] it was 0.97 ± 0.013; in assay [3], 0.897 ± 0.012. Also, the “TCF/Wnt firefly luciferase reporter signal” value in assay [4] was 1.1 ± 0.11; in assay [5], 0.912 ± 0.09.

Turning to `NC(=O)c1ccc[n+]([C@@H]2O[C@H](COP(=O)([O-])OP(=O)(O)OC[C@H]3O[C@@H](n4cnc5c(N)ncnc54)[C@H](O)[C@@H]3O)[C@@H](O)[C@H]2O)c1`, the cell viability was determined as 0.955 ± 0.11 in assay [1], 0.956 ± 0.09 in assay [2] and 0.942 ± 0.027 in assay [3]. In addition, the “TCF/Wnt firefly luciferase reporter signal” value in assay [4] is 1.1 ± 0.057; in assay [5], 1.24 ± 0.071.

Take `CC(C)=CC1C(CO)C1(C)C` (stereo not given): the cell viability in assay [1] was found to be 0.996 ± 0.049; in assay [2], 0.948 ± 0.061; in assay [3], 1.02 ± 0.014. Moreover, the “TCF/Wnt firefly luciferase reporter signal” value is 0.984 ± 0.052 in assay [4] and 0.97 ± 0.18 in assay [5].

In the case of `COc1ccccc1N1CCN(CCCNc2cc(=O)n(C)c(=O)n2C)CC1`, the results for the cell viability in assay [1], in assay [2] and in assay [3] were 0.938 ± 0.037, 0.885 ± 0.018 and 0.93 ± 0.025, respectively. For the same molecule, the “TCF/Wnt firefly luciferase reporter signal” value is 1.03 ± 0.05 in assay [4] and 0.953 ± 0.081 in assay [5].
